# From PubChem
# Sampled rows, rich in hits. Any-hit rate of the full collection: about 3.2%.
# PNC assembly inh – perinucleolar compartment assembly inhibition | PC3M PTB-GFP, PNC prevalence imaging, 16 h; stronger effect = lower value | activity change (PNC), negative = inhibition, % at 10 µM | AID 2417 | 3.1% of 140,000 active;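 active means readout at or below -70, meaning at least 70% loss of cells showing the perinucleolar compartment, a nuclear body marking cancer cells; inconclusive means readout between -30 and a set limit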;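 further: plate controls were DMSO wells for no effect and camptothecin positive control wells for full effect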
#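 PC3M cells stably expressing PTB-GFP, 750–1000 cells/well, treated 16 h at 37 °C with compound (23 nl of library stock), in duplicate. After paraformaldehyde fixation and Hoechst stain, imaged at 20x; PNC prevalence scored by image analysis.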
# 12-hLO inh – inhibitors of human 12-lipoxygenase (ALOX12). purified 12-hLO, xylenol orange hydroperoxide absorbance. Potency, µM (titrated, usually from 57.1 µM), for inactives: at the top dose activity change, negative = inhibition, actives largely listed as inhibitors. 0.12% of 150,000 active; further: potency means the concentration at half of the fitted maximal effect; nearly all actives have a fitted effect of over 55% in size
# Target sequence (P18054 whole entry, looked up): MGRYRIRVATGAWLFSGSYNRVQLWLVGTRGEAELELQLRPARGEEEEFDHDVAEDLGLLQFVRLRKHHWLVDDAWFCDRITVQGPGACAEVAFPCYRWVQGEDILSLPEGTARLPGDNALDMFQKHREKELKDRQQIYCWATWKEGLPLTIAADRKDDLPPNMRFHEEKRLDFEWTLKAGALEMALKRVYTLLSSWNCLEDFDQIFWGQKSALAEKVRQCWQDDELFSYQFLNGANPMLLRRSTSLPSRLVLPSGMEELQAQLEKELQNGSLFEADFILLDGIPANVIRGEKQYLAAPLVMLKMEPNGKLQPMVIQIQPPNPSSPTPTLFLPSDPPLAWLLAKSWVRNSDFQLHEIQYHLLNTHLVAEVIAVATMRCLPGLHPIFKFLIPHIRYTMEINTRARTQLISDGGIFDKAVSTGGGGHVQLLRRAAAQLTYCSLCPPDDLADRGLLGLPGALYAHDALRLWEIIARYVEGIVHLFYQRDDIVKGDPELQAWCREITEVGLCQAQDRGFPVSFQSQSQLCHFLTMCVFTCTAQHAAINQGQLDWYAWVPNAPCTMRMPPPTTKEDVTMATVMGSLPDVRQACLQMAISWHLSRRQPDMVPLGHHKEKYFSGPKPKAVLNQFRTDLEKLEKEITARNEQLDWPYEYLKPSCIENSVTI
#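 Hydroperoxide output read as Fe(III)-xylenol orange absorbance, 573-to-405 nm ratio, after 30 min reaction with 40 uM arachidonic acid. Enzyme: 150 nM purified human 12hLO, 15 min compound preincubation; 25 mM Hepes pH 7.0, room temperature.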
# ALOX15B inhib – inhibitors of human 15-lipoxygenase 2 (ALOX15B) | Potency, µM (titrated, usually from 57.1 µM), inactives show at the highest dose activity change, negative = inhibition, usual class: inhibitors | 0.56% of 110,000 active | purified 15hLO-2, xylenol orange hydroperoxide absorbance | O15296; further: potency means the concentration at half of the fitted maximal effect; nearly all actives have a fitted effect of over 60% in size
#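 Enzyme 50 nM, AA 45 uM, 25 mM Hepes pH 7.5 + 0.01% Triton X-100; cpd preinc 15 min RT, rxn 90 min RT; stop/detect with 200 uM XO + 300 uM Fe(II) in 50 mM H2SO4, 30 min; A573/A405.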
# Starred values were filed as active, the others as inactive; ? = inconclusive; · = no result given; [ ] = another dose, or the depositor's remark. Unless noted, the call rests on the fitted dose curve; in most records, active means well fitted curve in the direction sought with a large enough effect; inconclusive means small, poorly fitted or top-dose-only effect, or another doubt; inactive means no such curve, though single readings can be large; an effect the other way counts as inactive or inconclusive. Unless noted, on the % scale 0 is the no-effect control and ±100 the full control effect.
SMILES,PNC assembly inh,12-hLO inh,ALOX15B inhib
CC(C)N(Cc1nnc(-c2ccccc2Cl)o1)C(=O)c1cccc(C#N)c1,20.2,-2.8%,-4.2%
CCn1c2ccccc2c2cc(N=C3SC(CC(=O)Nc4ccccc4OC)C(=O)N3C)ccc21 (stereo unspecified),-15.0,-2.5%,3.6%
CCC(C)NC(=O)CSc1ccc(Cl)cc1 (stereo unspecified),-13.2,-4.4%,·
CC(C)c1cccc2cc3c(nc12)-c1cccc(=O)n1C3,·,-1.4%,7.7%
O=c1c2ccccc2c2ccccc2c(=O)n1Cc1cccnc1,10.1,-4.3%,1.6%
C=CCNc1nc(-c2ccc([N+](=O)[O-])cc2)cs1,-113.8*,-1.8%,·
CCCCCC1=C2CNC(CCC)(C(=O)OC)C=C2C(C)C1=O (stereo unspecified),·,-7.2%,20.3%
CCN1CCCC1CNC(=O)c1ccc(Cc2nc3ccccc3[nH]2)cc1 (stereo unspecified),·,1.0%,·
COc1ccc(NC(=O)C(=O)NCCN2CCN(C(=O)c3cccs3)CC2)cc1,14.0,2.9%,·
COc1ccc(N2CCN(C(CNC(=O)C(=O)NCCc3c[nH]c4ccccc34)c3ccco3)CC2)cc1 (stereo unspecified),16.0,-1.3%,·
Cc1cc(=O)oc2cc(OCC(=O)N3c4ccccc4CC3C)ccc12 (stereo unspecified),-85.0*,-9.0%,-11.5%
COc1ccc2nc3c(nc2c1)C(=O)c1ccccc1-3,·,2.8%,·
CC(C)C1Cc2[nH]c(=O)c(C(=O)O)cc2CO1 (stereo unspecified),-111.2*,-13.5%,-8.6%
CCc1ccc(OCC(=O)NCCN(C)C)c(Br)c1,-15.5,3.9%,·
O=C1CC(N2CCCCC2)C(=O)N1c1ccccc1 (stereo unspecified),-100.0*,-1.9%,·
O=C(Nc1ccccc1C(=O)N1CCCC1)c1cccc(S(=O)(=O)N2CCCCCC2)c1,44.6,-10.8%,-4.2%
O=C(Nc1ccccc1)Nc1nnc(SCc2ccc(Cl)cc2)s1,-17.7,-2.6%,·
O=S(=O)(c1ccc(Cl)cc1)c1ccccn1,-3.4,0.7%,1.1%
Cc1cccc(-c2cccc(-c3cc(=O)oc4cc5c(cc34)OCO5)c2)c1,·,2.8%[0.00818 µM],-19.8%[0.0915 µM]
Cc1ccccc1NS(=O)(=O)c1ccc(F)cc1,-97.4*,-0.6%,1.1%
Cc1cc(C)nc(SCc2ccc(C(=O)N/N=C/C3CCCCC3)cc2)n1,-24.1,2.1%,·
O=C(c1ccco1)N1CCN(CCCCOc2ccc(F)cc2)CC1,-21.4,-3.0%,·
O=c1c(-c2ccc(F)cc2)nc2cnc(Oc3ccccc3)nc2n1Cc1cccs1,·,·,-1.7%
COCCOC(=O)c1[nH]c2c(c1C)C(=O)CC(c1ccccc1)C2 (stereo unspecified),-100.0*,-0.1%,·
COc1c(O)cc2c(-c3ccccc3)cc(=O)oc2c1OC,·,-4.5%,-6.8%
SMILES,PNC assembly inh,12-hLO inh,ALOX15B inhib
CC[C@]1(O)C[C@H]2CN(CCc3c([nH]c4ccccc34)[C@](C(=O)OC)(c3cc4c(cc3OC)N(C)[C@@H]3[C@](O)(C(=O)OC)[C@H](OC(C)=O)[C@]5(CC)C=CCN6CC[C@]43[C@@H]65)C2)C1,·,-12.1%,35.7%
COc1ccc(NC(=O)C(NC(=O)c2ccc(=O)[nH]c2)c2ccc(OC)cc2)cc1 (stereo unspecified),-109.2*,-3.2%,·
CN1CC2([N+](=O)[O-])CC=C(OCCO)C([N+](=O)[O-])(C1)C2 (stereo unspecified),-114.6*,0.2%,·
O=C(Nc1ccccc1)N1CCCC2(CCNCC2)C1,·,2.5%,-0.6%
Cn1ccc(C(=O)Nc2ccc(Br)cc2Br)n1,15.5,-1.0%,·
CCOC(=O)N1CCN(C(=O)c2ccc3c(c2)sc2nc(-c4ccc(OC)cc4)cn23)CC1,17.9,-1.1%,-0.4%
CC(C)=CCl,·,-3.5%,3.8%
O=C(NCc1cccs1)c1cc(-c2cccc(Cl)c2)on1,-124.1*,-4.6%,3.8%
FC(F)(F)c1ccccc1-c1cc(NCc2cccs2)ncn1,·,·,-3.4%
Fc1ccccc1CSc1ncn[nH]1,-100.0*,0.9%,·
Cc1cc(Br)c(NC(=O)CCl)c(Br)c1,-88.5*,4.6%,·
C/C(=N\NC(=S)NCCc1ccccc1)c1cccs1,4.9,3.98µM*,·
O=C(CCCOc1ccccc1)N1CCCc2ccccc21,-6.4,-4.0%,0.7%
O=C(Nc1ccccc1C(=O)N1CCOCC1)c1cccc(S(=O)(=O)N2CCCC2)c1,-89.5*,6.1%,2.1%
Nc1ccc(N2CCCCCC2)cc1,?,-25.7%,12.6µM*
O=C1CCCC2=C1C(c1ccc(Cl)cc1)N1C(=O)CCSC1=N2 (stereo unspecified),-100.0*,-6.1%,·
Cc1ccc(-c2cn(-c3ccccc3)c(SCC(=O)NC3CCS(=O)(=O)C3)n2)cc1C (stereo unspecified),-83.3*,-3.4%,·
